Substitutions are numbered along the chain they refer to.
Legend:
Experiment in all cases: PBM; 200 nM protein, PBS
Conditions in all cases: dsDNA, one strand shown
[1] = target: PRRX1 (Homo sapiens, UniProt P54821 80-166, F113S)
[2] = target: HOXB6 (Homo sapiens, UniProt P17509 132-218, K202E)
[3] = target: HOXA2 (Homo sapiens, UniProt O43364 129-215, R185T)
[4] = target: HOXA2 (Homo sapiens, UniProt O43364 129-215, R185K)
[5] = target: PROP1 (Homo sapiens, UniProt O75360 56-141)
[6] = target: PROP1 (Homo sapiens, UniProt O75360 56-141, R99H)
[7] = target: PROP1 (Homo sapiens, UniProt O75360 56-141, F88S)
[8] = target: HOXA2 (Homo sapiens, UniProt O43364 129-215, Y150S)
[9] = target: PRRX1 (Homo sapiens, UniProt P54821 80-166)
[10] = target: HOXA2 (Homo sapiens, UniProt O43364 129-215)
[11] = target: HOXB6 (Homo sapiens, UniProt P17509 132-218)
[12] = target: T1, PAX4 (Homo sapiens, UniProt O43316 9-242, R200K)
T1 sequence: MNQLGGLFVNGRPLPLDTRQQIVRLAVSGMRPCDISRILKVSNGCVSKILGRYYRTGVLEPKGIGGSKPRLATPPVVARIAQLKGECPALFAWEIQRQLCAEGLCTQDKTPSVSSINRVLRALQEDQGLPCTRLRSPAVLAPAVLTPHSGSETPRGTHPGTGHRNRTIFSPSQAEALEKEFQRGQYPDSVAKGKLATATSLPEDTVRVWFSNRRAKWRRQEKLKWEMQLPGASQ

[13] = target: T2, PAX4 (Homo sapiens, UniProt O43316 9-242, F177Y)
T2 sequence: T1 sequence with F169Y, K192R

[14] = target: T3, PAX4 (Homo sapiens, UniProt O43316 9-242, R227W)
T3 sequence: T1 sequence with K192R, R219W

[15] = target: T4, PAX4 (Homo sapiens, UniProt O43316 9-242)
T4 sequence: T1 sequence with K192R

[16] = target: T5, PAX4 (Homo sapiens, UniProt O43316 9-242, R200Q)
T5 sequence: T1 sequence with K192Q

[17] = target: T6, PAX4 (Homo sapiens, UniProt O43316 9-242, F177V)
T6 sequence: T1 sequence with F169V, K192R

[18] = target: MSX2 (Homo sapiens, UniProt P35548 130-214, R199I)
[19] = target: SHOX (Homo sapiens, UniProt O15266 103-189, R173C)
[20] = target: ALX3 (Homo sapiens, UniProt O95076 139-225, L168V)
[21] = target: ALX4 (Homo sapiens, UniProt Q9H161 200-286, Q225E)
[22] = target: ALX1 (Homo sapiens, UniProt Q15699 118-204, L144V)
[23] = target: ALX1 (Homo sapiens, UniProt Q15699 118-204, L144R)
[24] = target: HESX1 (Homo sapiens, UniProt Q9UBX0 95-180, R109Q)
[25] = target: ALX3 (Homo sapiens, UniProt O95076 139-225, L168Q)
[26] = target: ALX1 (Homo sapiens, UniProt Q15699 118-204)
[27] = target: HOXD13 (Homo sapiens, UniProt P35453 263-343, T313R)
[28] = target: HOXD13 (Homo sapiens, UniProt P35453 263-343)
[29] = target: HOXD13 (Homo sapiens, UniProt P35453 263-343, T313A)
[30] = target: MSX2 (Homo sapiens, UniProt P35548 130-214)
[31] = target: MSX2 (Homo sapiens, UniProt P35548 130-214, F161Y)
Sequence of MSX2 (Homo sapiens, UniProt P35548 130-214, F161Y) (P35548 130-214 F161Y): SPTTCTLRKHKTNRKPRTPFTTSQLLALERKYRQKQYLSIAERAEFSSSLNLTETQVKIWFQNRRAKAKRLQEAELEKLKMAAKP

Sequence of PRRX1 (Homo sapiens, UniProt P54821 80-166) (P54821 80-166): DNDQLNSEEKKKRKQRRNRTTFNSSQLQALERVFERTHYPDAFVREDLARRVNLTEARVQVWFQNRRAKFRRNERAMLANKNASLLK
Sequence of PRRX1 (Homo sapiens, UniProt P54821 80-166, F113S) (P54821 80-166 F113S): as the sequence (P54821 80-166) above, with F34S counted along it
Sequence of SHOX (O15266 103-189 R173C): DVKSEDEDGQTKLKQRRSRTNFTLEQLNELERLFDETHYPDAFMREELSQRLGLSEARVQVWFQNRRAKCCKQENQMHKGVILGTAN
Sequence of HOXA2 (Homo sapiens, UniProt O43364 129-215, R185T) (O43364 129-215 R185T): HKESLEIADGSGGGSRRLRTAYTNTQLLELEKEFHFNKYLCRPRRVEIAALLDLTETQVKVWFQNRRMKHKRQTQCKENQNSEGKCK
Sequence of MSX2 (Homo sapiens, UniProt P35548 130-214, R199I) (P35548 130-214 R199I): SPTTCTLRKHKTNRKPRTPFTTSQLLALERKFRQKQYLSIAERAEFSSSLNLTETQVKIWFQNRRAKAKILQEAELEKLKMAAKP
Sequence of HOXA2 (Homo sapiens, UniProt O43364 129-215, Y150S) (O43364 129-215 Y150S): as the sequence (O43364 129-215 R185T) above, with Y22S, T57R counted along it
Sequence of HOXA2 (Homo sapiens, UniProt O43364 129-215, R185K) (O43364 129-215 R185K): as the sequence (O43364 129-215 R185T) above, with T57K counted along it
Sequence of HOXA2 (Homo sapiens, UniProt O43364 129-215) (O43364 129-215): as the sequence (O43364 129-215 R185T) above, with T57R counted along it
Sequence of ALX3 (Homo sapiens, UniProt O95076 139-225, L168V) (O95076 139-225 L168V): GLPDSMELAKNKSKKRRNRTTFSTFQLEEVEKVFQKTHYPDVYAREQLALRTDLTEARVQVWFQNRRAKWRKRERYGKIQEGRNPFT
Sequence of PROP1 (Homo sapiens, UniProt O75360 56-141) (O75360 56-141): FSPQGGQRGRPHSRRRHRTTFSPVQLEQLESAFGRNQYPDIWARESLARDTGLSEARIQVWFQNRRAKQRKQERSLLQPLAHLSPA
Sequence of PROP1 (Homo sapiens, UniProt O75360 56-141, R99H) (O75360 56-141 R99H): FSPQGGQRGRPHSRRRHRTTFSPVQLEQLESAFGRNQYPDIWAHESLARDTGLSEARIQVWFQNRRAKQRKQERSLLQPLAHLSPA
Sequence of ALX4 (Q9H161 200-286 Q225E): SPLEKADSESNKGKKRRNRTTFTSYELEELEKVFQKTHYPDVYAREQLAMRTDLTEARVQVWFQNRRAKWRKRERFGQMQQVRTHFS
Sequence of ALX1 (Homo sapiens, UniProt Q15699 118-204, L144V) (Q15699 118-204 L144V): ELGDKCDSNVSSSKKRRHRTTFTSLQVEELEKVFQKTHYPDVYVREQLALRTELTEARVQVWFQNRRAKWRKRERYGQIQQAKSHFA
Sequence of PROP1 (Homo sapiens, UniProt O75360 56-141, F88S) (O75360 56-141 F88S): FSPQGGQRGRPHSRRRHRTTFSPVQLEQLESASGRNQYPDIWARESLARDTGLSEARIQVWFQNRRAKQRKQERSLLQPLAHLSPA
Sequence of HOXD13 (Homo sapiens, UniProt P35453 263-343, T313R) (P35453 263-343 T313R): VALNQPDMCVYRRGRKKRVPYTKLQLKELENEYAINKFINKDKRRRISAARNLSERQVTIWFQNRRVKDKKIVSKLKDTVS
Sequence of HOXB6 (Homo sapiens, UniProt P17509 132-218, K202E) (P17509 132-218 K202E): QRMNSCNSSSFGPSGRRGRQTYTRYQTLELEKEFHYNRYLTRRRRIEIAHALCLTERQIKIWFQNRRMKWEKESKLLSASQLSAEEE
Sequence of HOXB6 (Homo sapiens, UniProt P17509 132-218) (P17509 132-218): as the sequence (P17509 132-218 K202E) above, with E71K counted along it
Sequence of HOXD13 (Homo sapiens, UniProt P35453 263-343) (P35453 263-343): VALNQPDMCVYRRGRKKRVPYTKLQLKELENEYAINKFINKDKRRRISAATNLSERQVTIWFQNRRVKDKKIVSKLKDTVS
Sequence of MSX2 (Homo sapiens, UniProt P35548 130-214) (P35548 130-214): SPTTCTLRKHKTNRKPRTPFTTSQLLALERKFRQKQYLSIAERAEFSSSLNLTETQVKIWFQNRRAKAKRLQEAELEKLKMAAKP
Sequence of HESX1 (Q9UBX0 95-180 R109Q): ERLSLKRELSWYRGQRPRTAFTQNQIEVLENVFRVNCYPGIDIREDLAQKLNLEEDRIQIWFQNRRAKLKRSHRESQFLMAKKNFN
Sequence of ALX1 (Homo sapiens, UniProt Q15699 118-204, L144R) (Q15699 118-204 L144R): as the sequence (Q15699 118-204 L144V) above, with V27R counted along it
Sequence of ALX3 (Homo sapiens, UniProt O95076 139-225, L168Q) (O95076 139-225 L168Q): as the sequence (O95076 139-225 L168V) above, with V30Q counted along it
Sequence of ALX1 (Homo sapiens, UniProt Q15699 118-204) (Q15699 118-204): as the sequence (Q15699 118-204 L144V) above, with V27L counted along it
Sequence of HOXD13 (Homo sapiens, UniProt P35453 263-343, T313A) (P35453 263-343 T313A): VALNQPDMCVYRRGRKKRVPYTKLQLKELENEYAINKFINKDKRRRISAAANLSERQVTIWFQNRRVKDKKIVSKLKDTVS

**Q.** How did the binding signal [1] turn out when AGCCTGAG was run?
**A.** The binding signal was 9.28 upbm affinity estimate (log intensity, higher = more binding, comparable within an allelic series).

**Q.** What about the binding signal [2] of the same sequence?
**A.** The binding signal was 8.98 upbm affinity estimate (log intensity, higher = more binding, comparable within an allelic series).

**Q.** What about the binding signal [3] of the same sequence?
**A.** The binding signal was 7.3 upbm affinity estimate (log intensity, higher = more binding, comparable within an allelic series).

**Q.** And the binding signal [4]?
**A.** The binding signal was 10.4 upbm affinity estimate (log intensity, higher = more binding, comparable within an allelic series).

**Q.** What about the binding signal [5] of the same sequence?
**A.** The binding signal was 6.61 upbm affinity estimate (log intensity, higher = more binding, comparable within an allelic series).

**Q.** What about the binding signal [6] of the same sequence?
**A.** Its binding signal is 6.62 upbm affinity estimate (log intensity, higher = more binding, comparable within an allelic series).

**Q.** And the binding signal [7]?
**A.** The binding signal was 6.73 upbm affinity estimate (log intensity, higher = more binding, comparable within an allelic series).

**Q.** And the binding signal [8]?
**A.** The binding signal was 10.5 upbm affinity estimate (log intensity, higher = more binding, comparable within an allelic series).

**Q.** And the binding signal [9]?
**A.** Its binding signal is 9.12 upbm affinity estimate (log intensity, higher = more binding, comparable within an allelic series).

**Q.** And the binding signal [10]?
**A.** Its binding signal is 7.33 upbm affinity estimate (log intensity, higher = more binding, comparable within an allelic series).

**Q.** And the binding signal [11]?
**A.** The binding signal was 8.88 upbm affinity estimate (log intensity, higher = more binding, comparable within an allelic series).

**Q.** For ACGTATTA, which binding signal [12] is on record?
**A.** Its binding signal is 11.7 upbm affinity estimate (log intensity, higher = more binding, comparable within an allelic series).

**Q.** What about the binding signal [13] of the same sequence?
**A.** The binding signal was 11 upbm affinity estimate (log intensity, higher = more binding, comparable within an allelic series).

**Q.** What about the binding signal [14] of the same sequence?
**A.** The binding signal was 11.1 upbm affinity estimate (log intensity, higher = more binding, comparable within an allelic series).

**Q.** Which binding signal [12] does the source give for CTGAGCGC here?
**A.** Its binding signal is 9.25 upbm affinity estimate (log intensity, higher = more binding, comparable within an allelic series).

**Q.** And the binding signal [15]?
**A.** The binding signal was 9.2 upbm affinity estimate (log intensity, higher = more binding, comparable within an allelic series).

**Q.** What about the binding signal [16] of the same sequence?
**A.** The binding signal was 9.31 upbm affinity estimate (log intensity, higher = more binding, comparable within an allelic series).

**Q.** What about the binding signal [17] of the same sequence?
**A.** Its binding signal is 9.15 upbm affinity estimate (log intensity, higher = more binding, comparable within an allelic series).

**Q.** What about the binding signal [13] of the same sequence?
**A.** The binding signal was 9.2 upbm affinity estimate (log intensity, higher = more binding, comparable within an allelic series).

**Q.** And the binding signal [14]?
**A.** Its binding signal is 9.27 upbm affinity estimate (log intensity, higher = more binding, comparable within an allelic series).

**Q.** With CCTTCCCC as the sequence, how does the binding signal [12] read?
**A.** The binding signal was 9.18 upbm affinity estimate (log intensity, higher = more binding, comparable within an allelic series).

**Q.** And the binding signal [15]?
**A.** The binding signal was 9.26 upbm affinity estimate (log intensity, higher = more binding, comparable within an allelic series).

**Q.** What about the binding signal [16] of the same sequence?
**A.** The binding signal was 9.24 upbm affinity estimate (log intensity, higher = more binding, comparable within an allelic series).

**Q.** What about the binding signal [17] of the same sequence?
**A.** Its binding signal is 9.11 upbm affinity estimate (log intensity, higher = more binding, comparable within an allelic series).

**Q.** What about the binding signal [13] of the same sequence?
**A.** Its binding signal is 9.14 upbm affinity estimate (log intensity, higher = more binding, comparable within an allelic series).

**Q.** And the binding signal [14]?
**A.** The binding signal was 9.24 upbm affinity estimate (log intensity, higher = more binding, comparable within an allelic series).

**Q.** How did the binding signal [12] turn out when AAGCGCTT was run?
**A.** Its binding signal is 9.65 upbm affinity estimate (log intensity, higher = more binding, comparable within an allelic series).

**Q.** And the binding signal [15]?
**A.** Its binding signal is 9.81 upbm affinity estimate (log intensity, higher = more binding, comparable within an allelic series).

**Q.** What about the binding signal [16] of the same sequence?
**A.** Its binding signal is 9.56 upbm affinity estimate (log intensity, higher = more binding, comparable within an allelic series).

**Q.** What about the binding signal [17] of the same sequence?
**A.** Its binding signal is 9.61 upbm affinity estimate (log intensity, higher = more binding, comparable within an allelic series).

**Q.** And the binding signal [13]?
**A.** The binding signal was 9.5 upbm affinity estimate (log intensity, higher = more binding, comparable within an allelic series).

**Q.** What about the binding signal [14] of the same sequence?
**A.** The binding signal was 9.68 upbm affinity estimate (log intensity, higher = more binding, comparable within an allelic series).

**Q.** Which binding signal [1] does the source give for CAGGCCGC here?
**A.** Its binding signal is 9.29 upbm affinity estimate (log intensity, higher = more binding, comparable within an allelic series).

**Q.** What about the binding signal [3] of the same sequence?
**A.** The binding signal was 7.44 upbm affinity estimate (log intensity, higher = more binding, comparable within an allelic series).

**Q.** And the binding signal [4]?
**A.** The binding signal was 10.3 upbm affinity estimate (log intensity, higher = more binding, comparable within an allelic series).

**Q.** And the binding signal [8]?
**A.** Its binding signal is 10.4 upbm affinity estimate (log intensity, higher = more binding, comparable within an allelic series).

**Q.** What about the binding signal [9] of the same sequence?
**A.** The binding signal was 9.35 upbm affinity estimate (log intensity, higher = more binding, comparable within an allelic series).

**Q.** What about the binding signal [10] of the same sequence?
**A.** The binding signal was 7.49 upbm affinity estimate (log intensity, higher = more binding, comparable within an allelic series).

**Q.** How did the binding signal [1] turn out when AATTATAG was run?
**A.** Its binding signal is 11.2 upbm affinity estimate (log intensity, higher = more binding, comparable within an allelic series).

**Q.** What about the binding signal [18] of the same sequence?
**A.** The binding signal was 12.2 upbm affinity estimate (log intensity, higher = more binding, comparable within an allelic series).

**Q.** What about the binding signal [19] of the same sequence?
**A.** The binding signal was 9.23 upbm affinity estimate (log intensity, higher = more binding, comparable within an allelic series).

**Q.** And the binding signal [20]?
**A.** Its binding signal is 9.73 upbm affinity estimate (log intensity, higher = more binding, comparable within an allelic series).

**Q.** And the binding signal [14]?
**A.** The binding signal was 10.9 upbm affinity estimate (log intensity, higher = more binding, comparable within an allelic series).

**Q.** With AATTAAAC as the sequence, how does the binding signal [1] read?
**A.** Its binding signal is 11.1 upbm affinity estimate (log intensity, higher = more binding, comparable within an allelic series).

**Q.** And the binding signal [21]?
**A.** The binding signal was 12.8 upbm affinity estimate (log intensity, higher = more binding, comparable within an allelic series).

**Q.** What about the binding signal [22] of the same sequence?
**A.** Its binding signal is 11.3 upbm affinity estimate (log intensity, higher = more binding, comparable within an allelic series).

**Q.** What about the binding signal [16] of the same sequence?
**A.** Its binding signal is 11.8 upbm affinity estimate (log intensity, higher = more binding, comparable within an allelic series).

**Q.** What about the binding signal [19] of the same sequence?
**A.** Its binding signal is 9.29 upbm affinity estimate (log intensity, higher = more binding, comparable within an allelic series).

**Q.** And the binding signal [23]?
**A.** Its binding signal is 11 upbm affinity estimate (log intensity, higher = more binding, comparable within an allelic series).

**Q.** And the binding signal [24]?
**A.** Its binding signal is 8.69 upbm affinity estimate (log intensity, higher = more binding, comparable within an allelic series).

**Q.** What about the binding signal [25] of the same sequence?
**A.** The binding signal was 10.2 upbm affinity estimate (log intensity, higher = more binding, comparable within an allelic series).

**Q.** And the binding signal [20]?
**A.** The binding signal was 9.91 upbm affinity estimate (log intensity, higher = more binding, comparable within an allelic series).

**Q.** What about the binding signal [26] of the same sequence?
**A.** The binding signal was 12 upbm affinity estimate (log intensity, higher = more binding, comparable within an allelic series).

**Q.** Which results are given for CATAAATC?
**A.** binding signal [1]: 10.2 upbm affinity estimate (log intensity, higher = more binding, comparable within an allelic series); binding signal [27]: 10.7 upbm affinity estimate (log intensity, higher = more binding, comparable within an allelic series); binding signal [28]: 11.8 upbm affinity estimate (log intensity, higher = more binding, comparable within an allelic series); binding signal [29]: 11.5 upbm affinity estimate (log intensity, higher = more binding, comparable within an allelic series); binding signal [9]: 11.5 upbm affinity estimate (log intensity, higher = more binding, comparable within an allelic series)

**Q.** How did the binding signal [1] turn out when ACCCCGGG was run?
**A.** Its binding signal is 9.35 upbm affinity estimate (log intensity, higher = more binding, comparable within an allelic series).

**Q.** What about the binding signal [18] of the same sequence?
**A.** The binding signal was 9.55 upbm affinity estimate (log intensity, higher = more binding, comparable within an allelic series).

**Q.** And the binding signal [30]?
**A.** Its binding signal is 9.62 upbm affinity estimate (log intensity, higher = more binding, comparable within an allelic series).

**Q.** And the binding signal [31]?
**A.** Its binding signal is 9.67 upbm affinity estimate (log intensity, higher = more binding, comparable within an allelic series).

**Q.** And the binding signal [9]?
**A.** Its binding signal is 9.33 upbm affinity estimate (log intensity, higher = more binding, comparable within an allelic series).
